# Test results: the supplement of paper PMC11417369
# ± gives the standard deviation of the averaged measurements. Whole data set: some 25,000 sequences, median “ln(normalized median fluorescence intensity)” near 8.6, cut for the highest 2% near 10. For the sample, the highest values were picked, then their nearest neighbours and some sequences at random.
# Tested on: PfAP2-EXP AP2 domain (GST-tagged)
# Test: gcPBM binding intensity (ln(normalized median fluorescence intensity)); higher = stronger DNA binding
# Method in brief: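 After 1 h on an Agilent 4 × 180k array of primer-extended double-stranded 36-bp intergenic genomic probes and negative controls, bound GST-tagged P. falciparum DNA-binding domains were detected with Alexa488 anti-GST antibody and scanned at 488 nm. The domains had been expressed in E. coli, and binding took place in 1× PBS with 1% milk, 0.2 mg/ml BSA, 0.5% salmon testes DNA and 0.03% Triton X-100. Binding intensity is the highest Masliner-normalised natural-log median intensity across replicate spots of either probe orientation.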
row,Sequence,gcPBM binding intensity (ln)
1,TACTTACACTGTTTTTGTACTTATTTCCCTTTTATT [XGTACX_site2158],9.12 ± 0.6
2,AAATATATTATAAATTGTACGTTTATATATATTATT [XGTACX_site5110],8.29 ± 0.37
3,TATAAATAGATATATACACACTTGTGCAGAATATTA [CACACA_site7112],8.63 ± 0.25
4,TATAAATAAATACATACACACACATACATATATATA [CACACA_site9024],8.71 ± 0.38
5,TAATCAATTCAATATTGTACGATATTTACCTTTAAA [XGTACX_site4678],8.89 ± 0.42
6,ATAAATAAAACAACAGTGCAATAAAATTAGTTGAGG,9.035 ± 0.021
7,TGGTATTAAGGAGAGGGTACAAAAAAAAAAAAAAAA [XGTACX_site1668],8.28 ± 0.49
8,ATTAATTATGTATTTCAACAAAGAAGTGTTATATAT [GTGCAC_negctrl_site215],8.49 ± 0.35
9,TAATCATTTTTAAATTGTACAATTTATATAATAAGT [XGTACX_site6081],8.5 ± 0.26
10,ATATATATATATATATGTACTTATTTATATATTTAT [XGTACX_site7811],10.1 ± 0.25
11,TTTTAATGAAAACACACACACACATATATATATATA [CACACA_site5295],10.3 ± 0.11
12,TTAATTTACATGAACTGTACATAACATTTTTTTAAA [XGTACX_site4672],8.38 ± 0.38
13,TGTACAAATATGTACACACACACATATATATATATA [CACACA_site584],9.95 ± 0.31
14,GGACAAGTTTTTTACATAAATAAAAAAAATAAAAAA [XGTACX_negctrl_site125],8.44 ± 0.42
15,CAAACCCACCAACACACACACACAAAAATGATTAAA [CACACA_site2432],8.49 ± 0.68
16,TATATATATAACAGAATGCACTTTATATGTTCATAT [GTGCAC_site9880],8.94 ± 0.14
17,CATATACATTGTATATGTACATATATATATATATAT [XGTACX_site3772],10.1 ± 0.36
18,GTTATACTCATATATACACACATATGTAAATATATA [CACACA_site5764],8.94 ± 0.58
19,CATATATAAAAAAACACACACATATATATATATATA [CACACA_site1195],10.2 ± 0.61
20,TTATTTTCCCTTTGTGCATGCAGTTTACTTTTTGTG [TGCATGCA_site993],10.4 ± 0.64

row,Sequence,gcPBM binding intensity (ln)
1,ATATTTACCACTGTATGTACATATATAAAATATATC [XGTACX_site6373],8.81 ± 0.18
2,ATATTGTTATATGTTTGTACATATTTTTTATATTTT [XGTACX_site6834],8.93 ± 0.91
3,TCACACATATATTCATGTACATATTAATATTTCCAT [XGTACX_site5387],8.85 ± 0.44
4,ATATTAATATACATATGTACATATATATATATATAT [XGTACX_site7425],10.2 ± 0.24
5,ATATTTATGAAGTTCACACATATATATATATATATA [CACACA_site5954],10.3 ± 0.52
6,ACATAAATAAATTAATGTACATATATATTTGTATAT [XGTACX_site3160],8.36 ± 0.28
7,TTCACTTTTTTTTTTTTTTTTTTTTTTTTTTTTATT [GTGCAC_negctrl_site350],8.07 ± 0.56
8,TTTTTTTTTTTGTTCACACATATACTTTTATTTTGG [CACACA_site4250],8.72 ± 0.47
9,TATATATTGCCCTTCACACACACACCCATATATATA [CACACA_site2493],9.06 ± 0.42
10,AATTGAAAAGAATGAAGTACACATTTGATGATACAT [XGTACX_site5182],8.62 ± 0.33
11,AAAAATAAAATAAAGAAGGAAAATAAAAAAATAAGG [CACACA_negctrl_site1811],8.79 ± 0.44
12,CCATAAAAAGGATACACACACACACGCACATATATA [CACACA_site6550],8.73 ± 0.5
13,ATATATATATATATATGTACTAAGAATTCTTTAAAA [XGTACX_site8476],10.3 ± 0.16
14,CTGAATGTATATATTTGTACATATATATATATATAT [XGTACX_site5557],10.4 ± 0.22
15,ATATATATATATATAGTGCATAAAATAAGTTTCTAA,10.2 ± 0.28
16,ATATATATATATATATGTACTAATTAATATTTCGAG [XGTACX_site580],10.2 ± 0.47
17,AATAAAAAAAAAATAAATTTAATAATAATAATAAAA [CACACA_negctrl_site569],8.23 ± 0.33
18,AATCCACAAAGACACACACACACATATATATATATA [CACACA_site1269],10.2 ± 0.35
19,TAAATATATATTATATGTACTTATATATATATATAT [XGTACX_site4448],9.85 ± 0.3
20,AATGGATGGTCCAAATGTACATATATATATATATAT [XGTACX_site4800],10.1 ± 0.41

row,Sequence,gcPBM binding intensity (ln)
1,TAATTCGCAAAAGAAAGAAATTAAGAAAAAGAAAAA [XGTACX_negctrl_site614],8.32 ± 0.68
2,CATATTCCCCCCCACACACACACACCCATACATACC [CACACA_site2303],11.1 ± 0.18
3,TCCCTAGTATACCTTAGTACATATATTATTTTGCAC [XGTACX_site2174],8.98 ± 0.11
4,GTGTAAAAATTAAAGTGTACACATATATATATATAT [XGTACX_site2251],10.2 ± 0.31
5,TATTACATTGTTGAATGTACTCATTTAAAATTTATA [XGTACX_site7987],8.34 ± 0.38
6,TAAAATTTAAGTTATACACACTTAAGTAACATCATC [CACACA_site6395],8.72 ± 0.37
7,TAAATAAATAAAAAAACACACATATAAATATAAATA [CACACA_site7815],8.56 ± 0.4
8,TTTTTTAAAATAATAGGTACACATAAAAAAAAAAAA [XGTACX_site2517],8.72 ± 0.67
9,TTTTATGTTCTTAATGCACACTTATAAGTATCTTAT [CACACA_site4895],9.07 ± 0.21
10,ATACACAAATGCATACGTACATATATATATATATAT [XGTACX_site3504],10.2 ± 0.33
11,CTTCCTTAGGAATGTACACACATATATAATATGTTG [CACACA_site461],8.53 ± 0.4
12,ACATACATATATATACGTACATATATATTTATATAT [XGTACX_site5799],8.75 ± 0.34
13,TTTCTTTTACATATTTGTACATATATAAATTTATAT [XGTACX_site1787],8.91 ± 0.35
14,AATATATATATACATACATGCATACATATATATATA [TGCATGCA_site784],9.8 ± 0.14
15,CCCTCTTCTCTCATATCACACATGTCATCCTTATCC [CACACA_site5078],9.15 ± 0.42
16,TAAAAATATAGGTATACACACATATAAATATAAATA [CACACA_site7785],8.54 ± 0.4
17,TTTTTTTTTTTGAGGAGGACACAAAAATATGCTACC [XGTACX_site756],8.53 ± 0.26
18,TTTAATCATATGTTATATAATAAGCCCCCCCCCCAA [CACACA_negctrl_site486],11 ± 0.12
